# In all, about 300,000 compounds went through this assay and about 2,500 (0.83%) were called active. What follows is part of a selection rich in actives, with near analogues and random picks from the rest. A number with no mark means an inactive call.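 How the source made its calls: active means inhibition above the mean of all tested compounds plus 3 SD, set per screening campaign (cut at about 24% in these data); inactive means the rest.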
# System: tRNA 2'-phosphotransferase TPT1 (Candida albicans SC5314)
# Assay: tRNA 2'-phosphotransferase blockers, C. albicans – biochemical, fluorescence polarization, primary screen (AID 1962);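 further: plate controls were DMSO alone for no effect and ferristatin control at 100 nM for full effect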
# Conditions: recombinant caTPT1, FP RNA substrate dephosphorylation; at 5 µM; hits give high values
row,Structure (SMILES),inhibition
1,O=C(Nc1ccc(S(=O)(=O)Nc2nccs2)cc1)c1cc(=O)[nH]c2ccccc12,11.7%
2,CCOC(=O)C(C)N(c1ccccc1Cl)S(C)(=O)=O (centres undefined),0.94%
3,N#C/C(=C\c1ccc(-c2cccc([N+](=O)[O-])c2)o1)C(=O)NCCN1CCOCC1,0.6%
4,C=CCC1=C/C(=C\c2c(N)n3nc(CC(=O)N4CCOCC4)sc3nc2=O)C=C(OC)C1=O,37% (active)
5,Nc1ccc(C(=O)Nc2ccccc2N)cc1,-2.37%
6,CCC1CCCCN1C(=S)Nc1ccc(C(C)=O)cc1 (centres undefined),-0.24%
7,Cc1cccn2c(=O)c(/C=C3\SC(=S)N(CC(C)C)C3=O)c(NCCCOC(C)C)nc12,63.5% (active)
8,O=C(c1cc(-c2ccc(Cl)cc2)on1)N1CCN(c2ccccc2)CC1,-0.95%
9,COC1=C/C(=C/c2c(N)n3nc(CC(=O)N4CCOCC4)sc3nc2=O)C=CC1=O,9.73%
10,COc1ccc(Cn2c(C)c(C)c(C#N)c2NC(=O)Nc2ccc(F)cc2)cc1,0.17%
11,CCCC1C(=O)N2C(N(C)C)=Nc3ccc(C)cc3N2C1=O (centres undefined),2.58%
12,COc1ccccc1C1CC(=O)n2c(nc(-c3ccccc3)c2-c2ccccc2)S1 (centres undefined),-2.44%
13,Cc1cccc(NS(=O)(=O)c2cc(Cl)ccc2Cl)n1,-0.05%
14,O=C(CNc1ccc(F)cc1F)NC(=O)NCc1ccco1,-0.97%
15,Cc1cc(O)c(Sc2ccccc2)c(=O)o1,0.86%
16,CC[n+]1cc(C)ccc1/C=C/c1ccc(N(C)C)cc1,29.6% (active)
17,N#CC1=C(N)Oc2c(sc3ccccc23)C1c1ccco1 (centres undefined),100% (active)
18,Cc1ccc(C)c(C(=O)N2CCC(n3nccc3NC(=O)C3CC3)CC2)c1,1.61%
19,CCOc1ccc(-n2cnnn2)cc1S(=O)(=O)N1CCC(C)CC1C (centres undefined),3.77%
20,Cc1nc2ccccc2nc(=O)c1NNc1ccc([N+](=O)[O-])cc1,33% (active)
21,NC1=C([N+](=O)[O-])C(c2ccccc2)C2=C(CCCC2=O)O1 (centres undefined),2.19%
22,CCN1CCN(C(=O)Cn2nc(C)n3c(cc4c(OC)cccc43)c2=O)CC1,1.92%
23,COc1ccc(N=C(C)c2sc3ccccc3c2O)cc1,63.5% (active)
24,Cc1ccc(NS(=O)(=O)c2ccc(N/N=C/c3ccccc3OCC(=O)O)c([N+](=O)[O-])c2)c(C)c1,-2.41%

row,Structure (SMILES),inhibition
1,CCOC(=O)[C@H]1[C@H]2COc3ccc(Cl)cc3[C@@H]2N2C(=O)c3cc(C)ccc3NC(=O)[C@@]12C,2.94%
2,CN(C)c1ccc(-n2cccc2/C=C2/SC(=Nc3ccc(F)cc3)NC2=O)cc1,0.75%
3,CC(C)CCN1CCN=C1N(C)C,0.11%
4,CCSC(C)CC1C/C(=N/O)c2c(C)noc2C1 (centres undefined),-7.78%
5,CCCCNC(=O)Nc1c(C)cc(SC#N)cc1C,-6.37%
6,CCOC(=O)Nc1ccc2c(c1)N(C(=O)CCCl)c1ccccc1[S@]2=O,1.44%
7,Cc1cc(O)c(C(=O)/C=C/c2c(F)c(F)c(F)c(F)c2F)c(=O)o1,44.1% (active)
8,Cc1nc2ccccc2cc1C(=O)N/N=C/c1ccc([N+](=O)[O-])cc1,1.45%
9,CCOC(=O)N1CCN(C(=O)CSc2nc(=O)n3cccc(C)c3n2)CC1,-1.52%
10,Nc1c(C(=O)c2cccs2)sc2nsc(SCCN3CCCCC3)c12,68.2% (active)
11,C#CCOCCOCCOCCNc1nc(N2CCN(C(=O)CCCCCCCCCCNC(=O)[C@H](CCCCN)n3cc(C)nn3)CC2)nc(N2CCN(C(=O)CCCCCCCCCCNC(=O)[C@H](CO)n3cc(CCCSC)nn3)CC2)n1,0.52%
12,CCNc1nc(NCC)nc(N/N=C/c2ccc(O)c(OC)c2)n1,-0.04%
13,Cc1nc2sc(C(=O)c3ccccc3)c(N)c2c2c1CCCC2,-0.9%
14,COCC(=O)Nc1c(I)c(C(=O)NCC(O)CO)c(I)c(C(=O)N(C)CC(O)CO)c1I (centres undefined),1.86%
15,CCOC(=O)CC1C(=O)NCCN1c1nc2c(C)cccn2c(=O)c1/C=C1\SC(=S)N(C(C)CC)C1=O (centres undefined),145% (active)
16,O=C1OC(/C=C/c2ccccc2)=NC/1=C/c1ccco1,1.61%
17,COc1ccc(C2=NOC3(CC(=O)N(c4ccc(Cl)cc4)C3=O)C2)c(OC)c1 (centres undefined),-4.26%
18,Cc1cccc(N2CCN(C(=O)COCc3cc(-c4ccc5c(c4)OCO5)on3)CC2)c1C,-0.74%
19,CCOC(=O)/C(C#N)=C/c1ccc(OCC(=O)Nc2ccccc2)c(OC)c1,-2.78%
20,NC(=O)c1c(NC(=O)c2ccccc2)sc2c1CCCC2,1.25%
21,Cc1c(CC(=O)N2CCN(C(=O)C3COc4ccccc4O3)CC2)c(=O)oc2c(O)c(O)ccc12 (centres undefined),51% (active)
22,CCc1ccc(C(CNc2nc(C(F)(F)F)nc3ccccc23)N(C)C)cc1 (centres undefined),-2.4%
23,CCc1cccc(C)c1N(C(=O)Cn1c(CO)nc2ccccc21)C(C)COC (centres undefined),-1.41%
24,CN=C(c1ccccc1)c1c(C)cccc1C,-0.46%

row,Structure (SMILES),inhibition
1,CCCCNc1ccc(C(=O)Nc2cccc(C)n2)cc1[N+](=O)[O-],3.18%
2,Cc1cc(/C=N/Nc2ccc([N+](=O)[O-])cn2)c(C)n1-c1cccc(C(=O)O)c1,43% (active)
3,CN(C)c1ccc(/C=C2\NC(=S)N(Cc3ccccc3)C2=O)cc1,196% (active)
4,Fc1ccc(/C=N/Nc2nc(-c3cccnc3)nc3ccccc23)cc1,0.23%
5,Cc1ccc2[nH]c(=O)c(CN3CCCCC3)c(-c3ccccc3)c2c1,31.4% (active)
6,C#CCOCCOCCOCCNc1nc(N2CCN(C(=O)Cn3cc(CCCCN)nn3)CC2)nc(N2CCN(C(=O)[C@H](CCCCN)n3cc(CCC(=O)O)nn3)CC2)n1,-1.83%
7,COc1ccc(C(=O)NC(C)c2nccs2)cc1OC1CCN(C(C)C)CC1 (centres undefined),1.11%
8,CN(C)S(=O)(=O)c1cccc(-c2nn(-c3ccccc3)cc2/C=C2\SC(=S)N(CC(=O)O)C2=O)c1,-1.23%
9,Cc1ccc2nc(/C(C#N)=C\c3ccc(OC(=O)c4cccs4)cc3)[nH]c2c1,4.21%
10,COc1cc(/C=C2/C(=O)NN(c3ccc(F)cc3)C2=O)cc([N+](=O)[O-])c1O,-1.74%
11,COc1ccc(CCNC(=S)N2CCN(S(=O)(=O)c3ccc(F)cc3)CC2)cc1,-2.45%
12,O=C(Nn1c(-c2ccccc2)nc2ccccc2c1=O)c1ccc([N+](=O)[O-])cc1,-2.22%
13,CCOC(=O)/C=c1\s/c(=C\c2ccc(C#N)cc2)c(=O)n1CC(=O)Nc1cccc(C)c1C,1.41%
14,COc1ccc(/C=C(\C#N)C(=O)ONC2=NCCCCC2)cc1,0.43%
15,O=C(CN1C(=O)c2ccccc2C1=O)NCc1ccc(C(=O)O)cc1,36.6% (active)
16,Cc1c(CC(=O)NCCCCCC(=O)O)c(=O)oc2cc3occ(-c4ccccc4)c3cc12,-0.72%
17,Cc1ccc(CSCC2Nc3ccc(C(=O)N4CCN(c5ccc(F)cc5)CC4)cc3NC2=O)cc1 (centres undefined),133% (active)
18,COc1ccc(CCN2C(=O)C(C)=C(C)C2=O)cc1OC,1.36%
19,CC(=O)Nc1cccc(Oc2cc(C#N)c(C#N)cc2N2CCOCC2)c1,-0.51%
20,CSc1nc(N(C)NC(=O)c2cccc(C)c2)c2ccccc2n1,-0.9%
21,O=C(N/N=C/c1ccccn1)c1cccnc1,-1.95%
22,CC(=O)Oc1cccc(C(=O)Nc2ccccc2NC(=O)c2cccc(OC(C)=O)c2)c1,-1.86%
23,Cn1cccc1/C=C1\SC(=S)N(NC(=O)c2ccc(Cl)cc2)C1=O,84.1% (active)
24,CCOC(=O)c1c(NC(=O)NC(C)(C)C)sc2c1CCN(C)C2,2.5%

row,Structure (SMILES),inhibition
1,Cc1ccc2c(c1)C(c1ccccc1)N(C(=O)c1ccc(S(=O)(=O)N3CCOCC3)cc1)CC(=O)N2 (centres undefined),1.61%
2,Cc1ccc(C)c2[nH]c(=O)c(CCNC(=O)c3cccs3)cc12,-3.33%
3,O=C(Nc1ccc(Cl)c(Cl)c1)N1CC=C(c2ccccc2)CC1,-0.49%
4,CC(=O)c1sc(N/N=C/c2ccc(C(C)C)cc2)nc1C,23%
5,OCC[C@H]1C[C@@H](O)[C@H](O)[C@@]2(OCCc3ccccc32)O1,0.6%
6,O=C(N1CCOCC1)N1CCOCC1,-4.04%
7,CCOC(=O)c1sc(=S)n2c1[nH]c(=O)c1ccc(C(=O)OC)cc12,-1.57%
8,Cc1ccc2c(c1)N(CC(=O)N1CCOCC1)C(=O)CO2,1.05%
9,CC(C)(C)OC(=O)NNc1c2ccccc2nc2ccccc12,-0.98%
10,CCCCN(CC)C(=O)C1CCCN(S(=O)(=O)c2cccc3nsnc23)C1 (centres undefined),-2.13%
11,CC(=O)c1cnc(SCC(=O)O)nc1C,-5.63%
12,COc1cc(/C=C(\C#N)c2nc3ccccc3[nH]2)ccc1O,96.4% (active)
13,COc1ccc2ccccc2c1CNc1nnnn1C,-1.06%
14,Cc1c(C(=O)OC(C)C)sc(NC(=O)c2cccnc2)c1C#N,31.6% (active)
15,NS(=O)(=O)c1ccc(-c2ccc(/C=C3\SC(=O)NC3=O)o2)cc1,0.01%
16,Cc1nc(-c2ccc(Cl)cc2)sc1C1(C)CC(c2ccccc2F)=NO1 (centres undefined),1.26%
17,CC(C)(C)c1ccc(/C=C2\Oc3c(ccc(O)c3CN3CCN(CCO)CC3)C2=O)cc1,33.2% (active)
18,Cn1cc[n+](C)c1COc1ccc(C=O)cc1,-0.82%
19,Cc1nc2ccccc2nc1N/N=C/c1ccc(O)cc1O,1.81%
20,CCN(CC)P(=O)(Nc1ccc(SC(F)F)cc1)c1ccc(N(C)C)cc1NC(=O)c1ccco1 (centres undefined),-3.15%
21,COc1ccc(C(=O)NC2CC2)cc1OC1CCN(Cc2ccc(SC)cc2)CC1,-0.85%
22,CN1/C(=C\C=C2\N=C(c3ccc(F)cc3)OC2=O)C(C)(C)c2ccccc21,110% (active)
